aSyn 5UTR act: Activators working through SNCA 5'UTR binding (MLPCN) | alpha-synuclein 5'UTR reporter, activators screen | activity score, % (tested at 7.5 µM), hits read low | hit rate 7.1% among 300,000; in the data active = activity score below about -60%
Numbers stand for hits; - = inactive. Only a sample is shown.

SMILES	aSyn 5UTR act
O=C(NCc1ccncc1)C(=O)Nc1nc2ccccc2s1	-71.6
Cc1nc(N/N=C\c2ccc3c(c2)OCO3)sc1C	-128
Cc1nc(CNC(=O)c2cc(COc3c(F)cccc3F)on2)cs1	-
Cc1cc(Br)ccc1OCc1nc(-c2cccnc2)no1	-114
Cc1ccc(-c2cc(C(=O)NCC3CCCO3)no2)cc1 (stereo unspecified)	-76
O=C(CSc1ccc(Cl)cc1)Nc1cc(-c2nc3ncccc3o2)ccc1Cl	-74
N/C(=N\OC(=O)C12CC3CC(CC(C3)C1)C2)c1ccccc1	-134
CCOc1ccc(NC(=S)Nc2cc(OC)c(Cl)cc2OC)cc1	-90
CCc1ccccc1NC(=O)Nc1ccc2c(c1)OCO2	-79
C=CCOc1c(Cl)cc(C(=S)N2CCCC2)cc1OCC	-95
CCN(CC)S(=O)(=O)c1cccc(C(=O)N/N=C(\C)c2ccc(O)cc2O)c1	-
CCC(=O)Nc1cccc(NC(=S)NC(=O)c2ccccc2Cl)c1	-82
C/C(=N\Nc1nncc2ccccc12)c1cccc(OC(F)F)c1	-97
O=C(Nc1ccccc1F)Nc1ccc([N+](=O)[O-])cc1Cl	-125
O=C(Nc1ccc(/C=C/c2nc3ccccc3o2)cc1)c1ccc(F)cc1	-117
COc1ccc2nc(NC(=O)c3cc(C)oc3C)sc2c1	-140
Cc1ccc(OCC(=O)c2cc(C)n(-c3ccccc3)c2C)c([N+](=O)[O-])n1	-
Cc1ccc(/C=C/C(=O)NCc2cccs2)cc1	-68
Cc1cc(=O)oc2cc(NC(=O)c3ccnn3C)ccc12	-135.3
c1cncc(Nc2nc(-c3cccnc3)cs2)c1	-72
c1ccc(CNc2ncnc3c2cnn3-c2ccccc2)cc1	-256
CC(C)(C)c1ccc(SCCc2cccnc2)cc1	-123
Cc1ccc(NC(=O)CSc2ncc(-c3ccccc3)n2C(=O)c2ccccc2)cc1	-64.3
COc1ccc(-c2ccc(NC(=O)c3ccc(Br)o3)cc2)nn1	-110
O=C(Nc1nnc(-c2ccccc2)s1)c1ccccc1F	-151.8
SMILES	aSyn 5UTR act
CCCN(C(=O)c1cccs1)c1nnc(-c2ccncc2)s1	-100
O=C(/C=C/c1ccccc1)NC(=S)Nc1ccccc1O	-242
CC(=O)n1nc(-c2ccc(Cl)cc2)nc1NCc1ccco1	-117.2
O=C(CSc1ccc(F)cc1)Nc1ccc(C2SCCS2)cc1	-155.0
COc1ccc(/C=N/Nc2cc(C)nc3c(C)cccc23)cc1	-81
O=C(NC1=NCCS1)c1sc2cc(F)ccc2c1Cl	-191.0
CSc1cccc(NC(=O)COc2ccccc2C)c1	-85.2
O=c1cc(-c2cccc(Cl)c2)oc2cccc(O)c12	-124
COc1ccc(NCc2nnc(SCC(=O)Nc3cc(C)cc(C)c3)o2)cc1	-65
O=C(COc1ccc2ccccc2c1Br)Nc1ncn[nH]1	-68
CC1(C)CC(=O)C2=C(C1)c1c(ccc3ccccc13)NC2c1ccco1 (stereo unspecified)	-193
CCc1ccc(C(=O)Cc2cc3cccc(OC)c3oc2=O)cc1	-105
CC(=O)c1ccc(NC(=O)CNCc2cccs2)cc1	-134
COc1cccc(NC(=O)NCc2ccccc2Cl)c1	-73
CSc1ccc(CNc2ccc(Cl)cc2)cc1	-114
O=[N+]([O-])c1ccc(NNC(=S)Nc2ccc(F)cc2)cc1	-157.2
Cc1ccc2cccc(OCCCOc3ccccc3F)c2n1	-74
Cc1cc(C(=O)Nc2nnc(C3CCCCC3)s2)cs1	-136.4
CCOc1ccc(NC(=S)Nc2cccc3ccccc23)cc1	-63
COC(=O)c1sc(NC(=O)CSc2nnnn2C)nc1C	-73
O=C(N/N=C\c1c(O)ccc2ccccc12)c1ccc(Cn2cccn2)o1	-
Cc1cc(N/N=C/c2ccncc2)nc2ccccc12	-137.0
Cc1oc2cc3c(C(=O)N4CCCCC4)c(C)oc3cc2c1C(=O)N1CCCCC1	-162
O=C(Nc1ccc(F)cc1)c1nc(S(=O)(=O)Cc2ccccc2)ncc1Cl	-
CN(C)CCn1c2ccccc2c2nc3ccc([N+](=O)[O-])cc3cc21	-
SMILES	aSyn 5UTR act
Cc1ccc(N2Cc3ccccc3C2=S)cc1	-154
Cc1[nH]c2ccccc2c1C(=O)C(=O)Nc1ccc2c(c1)OCO2	-90.5
CCOC(=O)Cc1csc(NC(=O)c2sc3nc4c(C)cc(C)cc4cc3c2N)n1	-94
COc1cccc(NC(=O)c2cccs2)c1	-155.2
Nc1c(C(=O)NCC2CCCO2)c2nc3ccccc3nc2n1-c1ccccc1 (stereo unspecified)	-
O=C1c2ccccc2S(=O)(=O)N1Cc1nc2ccccc2s1	-
COc1cc(/C=N/Nc2ccccn2)ccc1OCC(C)C	-127
[O-]/[N+](=C\c1ccco1)c1ccc(Cl)cc1	-164
Cc1cc2cc(CN(Cc3ccco3)S(=O)(=O)c3c(C)ccc4nsnc34)c(=O)[nH]c2cc1C	-
CC1CC(=O)NN=C1c1ccc(NCCO)c([N+](=O)[O-])c1 (stereo unspecified)	-
Cc1cc(C(=O)Nc2ccc3c(c2)OCO3)cs1	-232.5
Cc1cccc(-n2ncc3c(N4CCCc5ccccc54)ncnc32)c1	-123
COc1ccc(NC(=O)c2ccc(Br)o2)c([N+](=O)[O-])c1	-109
Fc1cccc(F)c1CSc1nc2ccccc2[nH]1	-127
Nc1ccccc1NC(=O)c1ccccc1	-154
CCCC(=O)c1ccc(N2CCCC2)c(F)c1	-139.3
Cc1ccc(OCCn2c(=O)n(C)c3ccccc32)cc1	-123
COc1ccccc1/C=C/C(=O)Nc1cccnc1Cl	-133
Nc1nc(NC(=O)c2cccs2)nn1-c1ccccc1	-115
Cc1ccc(-c2onc3ccc(C(=O)O)cc23)cc1	-200
Cc1ccc(C(NC(=O)NCCCN2CCOCC2)=C(Cl)Cl)cc1F	-70
CCCSc1nnc(NC(=O)c2ccco2)s1	-81
Cc1ccc(NCC(=O)c2ccc([N+](=O)[O-])cc2)cc1	-115
N#C/C(=C\c1cccs1)c1nc2ccccc2[nH]1	-256.1
O=C(NCCc1c[nH]c2ccccc12)c1cnc2sccn2c1=O	-152
SMILES	aSyn 5UTR act
CCc1cc2c(=O)n(CC(C)C)cnc2s1	-100.7
O=C(COc1ccccc1[N+](=O)[O-])Nc1ccc(NC(=O)c2cc3ccccc3o2)cc1	-119
CC(=O)Nc1ccc2nc(NC(=O)COc3ccccc3)sc2c1	-64.4
CCN1CCc2c(sc(NC(=O)c3ccc(S(=O)(=O)N4CCOCC4)cc3)c2C(=O)OC)C1	-71.4
COc1ccc(C2=NNC(c3cc(Cl)cc4c3OCOC4)C2)c(O)c1 (stereo unspecified)	-73
CCOC(=O)c1cnc(SCC(=O)c2ccccc2)nc1N	-141
COc1cccc(OCc2nc3ccccc3[nH]2)c1	-137
Oc1oc(-c2ccccc2)nc1/C=N/c1nccs1	-86
COc1ccc(OCc2cc(C(=O)N3CCCC(O)C3)no2)c2ccccc12 (stereo unspecified)	-104.5
O=C(Nc1ccc(Cl)cc1F)c1ccccc1Br	-207
CC(=O)Nc1cccc2c1Cc1ccccc1-2	-159
Cc1occc1C(=O)N/N=C/c1ccc2c(c1)OCO2	-66.8
O=C(NCCc1ccccc1)c1c[nH]c2c(F)cccc2c1=O	-94
CC(C)(C)C(=O)NC(=S)Nc1cccc(C(=O)O)c1	-161
